Data: PubChem BioAssay (EPA / NIEHS)
Results filed as inconclusive are left out. Calls of active or inactive are those of the source. The calls were made as follows, unless noted: active = hit-call score of the fitted dose curve at least 0.9, where 1 is the maximum; inactive = score below 0.9.

Key:
[1] = molecular target: Nucleoli Translocation, AR (gene 367) (UniProt P10275); test: UPITT_HCI_U2OS_AR_TIF2_Nucleoli_Agonist: University of Pittsburgh U2OS Androgen Receptor-Transcriptional Intermediary Factor 2 (AR-TIF2) Agonism High Content Imaging Assay for Nucleoli Translocation (AID 2283998; active = hit-call score of the fitted dose curve at least 0.9, where 1 is the maximum)
Chain of Nucleoli Translocation, AR (gene 367) (P10275 whole entry, looked up): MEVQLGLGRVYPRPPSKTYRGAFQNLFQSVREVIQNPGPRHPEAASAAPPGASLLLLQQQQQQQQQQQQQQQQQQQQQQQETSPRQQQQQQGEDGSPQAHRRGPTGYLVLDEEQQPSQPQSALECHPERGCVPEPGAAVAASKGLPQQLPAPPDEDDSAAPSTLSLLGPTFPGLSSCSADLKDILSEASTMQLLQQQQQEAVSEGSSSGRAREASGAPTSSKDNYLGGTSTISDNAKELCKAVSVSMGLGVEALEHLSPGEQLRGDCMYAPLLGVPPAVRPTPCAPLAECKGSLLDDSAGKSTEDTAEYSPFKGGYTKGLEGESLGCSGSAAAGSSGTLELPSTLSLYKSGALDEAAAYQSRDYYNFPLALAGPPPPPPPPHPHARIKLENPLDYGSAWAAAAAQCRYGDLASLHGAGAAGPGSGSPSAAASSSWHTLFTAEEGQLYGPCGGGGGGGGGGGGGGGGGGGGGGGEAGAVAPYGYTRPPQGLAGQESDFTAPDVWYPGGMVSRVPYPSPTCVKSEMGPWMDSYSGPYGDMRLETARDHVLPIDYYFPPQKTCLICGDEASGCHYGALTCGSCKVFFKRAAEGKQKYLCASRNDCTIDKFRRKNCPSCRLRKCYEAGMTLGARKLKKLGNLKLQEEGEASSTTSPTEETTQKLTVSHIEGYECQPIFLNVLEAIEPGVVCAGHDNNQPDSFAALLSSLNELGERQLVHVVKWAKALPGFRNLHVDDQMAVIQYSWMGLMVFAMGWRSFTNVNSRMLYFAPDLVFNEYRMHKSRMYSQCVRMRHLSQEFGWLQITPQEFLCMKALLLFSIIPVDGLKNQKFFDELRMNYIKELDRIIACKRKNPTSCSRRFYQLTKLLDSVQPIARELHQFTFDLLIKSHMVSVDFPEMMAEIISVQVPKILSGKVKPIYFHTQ
How it was run: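 Readout is red (AR-RFP) fluorescence localized to nucleoli, measured by high-content imaging and analysed for increase relative to DMSO. Compound series spanned 0.195 to 50 uM final in 0.5% DMSO.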

[2] = molecular target: Ratio of Nucleoli Translocation and Cytoplasm, AR (gene 367) (UniProt P10275); test: UPITT_HCI_U2OS_AR_TIF2_Nucleoli_Cytoplasm_Ratio_Antagonist: University of Pittsburgh U2OS Androgen Receptor-Transcriptional Intermediary Factor 2 (AR-TIF2) Antagonism High Content Imaging Assay for Ratio of Nucleoli Translocation and Cytoplasm (AID 2283999; active = hit-call score of the fitted dose curve at least 0.9, where 1 is the maximum;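 also: antagonists lower the DHT-driven ratio of nucleolar to cytoplasmic red signal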)
Chain of Ratio of Nucleoli Translocation and Cytoplasm, AR (gene 367) (P10275 whole entry, looked up): as above
How it was run: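 U2OS cells co-expressing RFP-tagged human AR and GFP-tagged TIF2, antagonist mode with DHT as baseline. Nucleolar-to-cytoplasmic red fluorescence ratio imaged by high-content microscopy; final compound 20 uM (0.2% DMSO) primary, 0.195–50 uM (0.5% DMSO) concentration-response.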

[3] = molecular target: Ratio of Nucleoli Translocation and Cytoplasm, AR (gene 367) (UniProt P10275); test: UPITT_HCI_U2OS_AR_TIF2_Nucleoli_Cytoplasm_Ratio_Agonist: University of Pittsburgh U2OS Androgen Receptor-Transcriptional Intermediary Factor 2 (AR-TIF2) Agonism High Content Imaging Assay for Ratio of Nucleoli Translocation and Cytoplasm (AID 2284000; active = hit-call score of the fitted dose curve at least 0.9, where 1 is the maximum;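 also: hits raise the red nucleolar to cytoplasm ratio above vehicle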)
How it was run: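 Read-out first: nucleolar-to-cytoplasm ratio of red (AR-RFP) signal, quantified by high-content imaging in U2OS cells co-expressing TIF2-GFP. Activity is scored as signal increase over DMSO. Single-point screening used 20 uM final (0.2% DMSO).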

[4] = CCTE_Shafer_MEA_dev_firing_rate_mean: CCTE's Neural Network Formation Assay for Mean Firing Rate, Shafer Lab (AID 2284031);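 also: curve fitted for loss of firing so AC50 reflects decreased mean firing rate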
How it was run: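 Primary rat cortical neurons on 48-well MEA plates, exposed from plating day 0 with dosing renewed on DIV 5 and 9. Mean well firing rate over active electrodes, recorded days 5, 7, 9, 12, summarised as trapezoidal AUC.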

[5] = CCTE_Shafer_MEA_dev_per_burst_spike_percent: CCTE's Neural Network Formation Assay for Percent of Spikes in a Burst, Shafer Lab (AID 2284032);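 also: fitted as a decrease in burst spike percentage below DMSO baseline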
How it was run: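 Rat primary cortical neurons on 16-electrode MEA wells, dosed from plating day 0 for 12 days with renewal on DIV 5 and 9; spikes-in-bursts percentage averaged over bursting electrodes, collapsed as AUC across days 5, 7, 9, 12; loss direction versus DMSO.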

[6] = CCTE_Shafer_MEA_dev_active_electrodes_number: CCTE's Neural Network Formation Assay for Number of Active Electrodes, Shafer Lab (AID 2284040; active = hit-call score of the fitted dose curve at least 0.9, where 1 is the maximum;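 also: potency for loss of active electrodes versus DMSO so lower counts are hits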)
How it was run: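 Primary rat cortical neurons on 16-electrode MEA wells, exposed from day 0 through day 12 with compound renewed at DIV 5 and 9 feeds. Active electrodes (mean firing ≥5 spikes/min) counted at DIV 5, 7, 9, 12; trapezoidal AUC across days, loss-of-signal versus DMSO.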

[7] = CCTE_Shafer_MEA_dev_burst_rate: CCTE's Neural Network Formation Assay for Burst Rate, Shafer Lab (AID 2284042);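 also: potency for loss of burst rate below DMSO control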
How it was run: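 Developmental network assay measuring how 12-day exposure of rat cortical neuron cultures alters bursting on extracellular MEA recordings. Values are AUC of well-mean burst rate across four recording days, relative to DMSO vehicle.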

[8] = CCTE_Shafer_MEA_dev_bursting_electrodes_number: CCTE's Neural Network Formation Assay for Number of Bursting Electrodes, Shafer Lab (AID 2284043; active = hit-call score of the fitted dose curve at least 0.9, where 1 is the maximum;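 also: potency is for loss of bursting electrodes relative to DMSO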)
How it was run: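 Read-out is the per-well number of electrodes bursting at least once every 2 minutes, recorded on days 5, 7, 9 and 12 and collapsed by trapezoidal area under the curve. Cultures were primary rat cortical neurons on MEA plates, treated continuously from plating.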

[9] = CCTE_Shafer_MEA_dev_burst_duration_mean: CCTE's Neural Network Formation Assay for Mean Burst Duration, Shafer Lab (AID 2284045);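 also: curve fitted for loss meaning shorter burst duration than DMSO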
How it was run: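 Read-out: average first-to-last-spike interval within single-electrode bursts, averaged over bursting electrodes per well, then summarised as area under the curve across days 5, 7, 9 and 12. Developing rat cortical networks were exposed from day 0.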

[10] = CCTE_Shafer_MEA_dev_interburst_interval_mean: CCTE's Neural Network Formation Assay for Mean Interburst Interval, Shafer Lab (AID 2284046);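 also: well-mean interburst interval of bursting electrodes as AUC over four recording days; curve fitted for decrease in interburst interval relative to DMSO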
How it was run: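 Network formation assay in primary rat cortical cultures, exposed from DIV 0 to 12. Mean interburst interval per well, integrated as AUC over four recordings.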

[11] = CCTE_Shafer_MEA_dev_inter_network_spike_interval_mean: CCTE's Neural Network Formation Assay for Mean Inter-network Spike Interval, Shafer Lab (AID 2284047);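 also: potency for a decrease in mean inter-network spike interval below DMSO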
How it was run: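 Compound was given at plating to primary rat cortical neurons and renewed with full medium changes on DIV 5 and 9. Extracellular activity was recorded on days 5, 7, 9, 12; AUC values were fitted for loss relative to DMSO control.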

[12] = CCTE_Shafer_MEA_dev_network_spike_number: CCTE's Neural Network Formation Assay for Number of Network Spikes, Shafer Lab (AID 2284048);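 also: synchronized bursts across electrodes counted on days 5 7 9 12 and integrated as AUC; fit as a loss of signal meaning fewer network spikes than DMSO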
How it was run: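 Developing networks of primary rat cortical neurons are treated over 12 days starting at plating, with media and compound fully replaced on DIV 5 and 9. Network spike counts from four recording days are integrated as trapezoidal AUC.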

[13] = CCTE_Shafer_MEA_dev_network_spike_peak: CCTE's Neural Network Formation Assay for Mean Number of Electrodes in Network Spike, Shafer Lab (AID 2284049);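 also: fitted for loss of signal meaning fewer electrodes in network spikes than DMSO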
How it was run: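 Rat cortical primary culture, 1.5 x 10^5 cells/well, 48-well MEA (16 electrodes/well). Dosing day 0 through DIV 12, full media/compound exchange DIV 5, 9. AxIS adaptive spike detection; AUC over days 5/7/9/12; loss-of-signal vs DMSO.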

[14] = CCTE_Shafer_MEA_dev_spike_duration_mean: CCTE's Neural Network Formation Assay for Mean Spike Duration, Shafer Lab (AID 2284051);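 also: mean network spike duration pooled as area under curve over DIV 5 to 12 recordings; potency for a decrease in mean network spike duration versus DMSO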
How it was run: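 With DMSO as baseline, loss of mean network spike duration was scored from extracellular recordings of rat cortical neurons on MEA plates. Exposure spanned plating to DIV 12; the four recording days were collapsed into one AUC value.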

[15] = CCTE_Shafer_MEA_dev_network_spike_duration_std: CCTE's Neural Network Formation Assay for Standard Deviation of Network Spike Duration, Shafer Lab (AID 2284052);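 also: area under curve of spike duration SD across recording days 5 to 12; hits are decreases in network spike duration SD versus DMSO vehicle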
How it was run: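 Developing networks of rat cortical neurons were exposed over twelve days in vitro on 48-well MEA plates. Trapezoidal AUC of recordings (DIV 5–12) was analysed for signal loss relative to DMSO vehicle.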

[16] = CCTE_Shafer_MEA_dev_per_network_spike_spike_number_mean: CCTE's Neural Network Formation Assay for Mean Number of Spikes in a Network Spike, Shafer Lab (AID 2284053);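 also: fitted as decrease in spikes per network spike relative to DMSO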
How it was run: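 First, rat cortical cells (1.5 x 10^5/well) were seeded onto MEA wells; second, dosing began at plating and was refreshed on DIV 5 and 9; finally, network-spike spike counts across DIV 5–12 were summarized as AUC.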

[17] = CCTE_Shafer_MEA_dev_per_network_spike_spike_percent: CCTE's Neural Network Formation Assay for Percent of Spikes in a Network Spike, Shafer Lab (AID 2284054)
How it was run: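 Rat primary cortical cultures, 1.5 x 10^5 cells/well on MEA. Continuous compound exposure d0–12, medium/compound renewed DIV 5, 9. Network-spike spike % (0.05 s peak window), AUC over 4 recordings, DMSO baseline.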

[18] = UKN5_HCS_SBAD2_cell_viability: Viability Assessment in the University of Konstanz (UKN) Leist Lab Neurite Outgrowth Assay in human iPSC-derived immature Dorsal Root Ganglia Neurons (UKN5) (AID 2284056)
How it was run: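 iPSC-derived immature peripheral neurons (SBAD2) seeded on Matrigel with CHIR99021, SU5402 and DAPT, dosed 1 h later for 24 h. Viability from Hoechst H-33342 and calcein-AM live staining, high-content imaging; bidirectional fit versus DMSO.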

[19] = CCTE_Shafer_MEA_dev_LDH: CCTE's Lactate Dehydrogenase Assay for Cytotoxicity in the Neural Network Formation Assay, Shafer Lab (AID 2284068; active = hit-call score of the fitted dose curve at least 0.9, where 1 is the maximum;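 also: exposure for twelve days from plating with re-dosing on DIV 5 and 9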)
How it was run: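 Developing rat cortical networks on MEA plates are exposed to compound for 12 days from plating. LDH activity is measured spectrophotometrically, with DMSO as baseline.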

[20] = UKN5_HCS_SBAD2_neurite_outgrowth: University of Konstanz (UKN) Leist Lab Neurite Outgrowth Assay in human iPSC-derived immature Dorsal Root Ganglia Neurons (UKN5) (AID 2284070); conditions: actives raise or lower the signal
How it was run: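 SBAD2 iPSC-derived immature peripheral neurons on Matrigel, 100.000 cells/cm2, medium with CHIR99021 (1.5 uM), SU5402 (5 uM), DAPT (5 uM); compound added 1 h post-seeding for 24 h. Calcein-AM neurite area by high-content imaging; Hoechst H-33342 viability; bidirectional fit vs DMSO.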

[21] = CCTE_Shafer_MEA_dev_AB: CCTE's Alamar Blue Assay for Cytotoxicity in the Neural Network Formation Assay, Shafer Lab (AID 2284083; active = hit-call score of the fitted dose curve at least 0.9, where 1 is the maximum;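 also: resazurin reduction fluorescence as viability of cultured neurons; twelve days of exposure from plating with re-dosing on DIV 5 and 9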)
How it was run: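 Cytotoxicity companion to the developmental MEA: primary rat cortical neurons, 12-day exposure starting day 0, compound refreshed DIV 5 and 9; resazurin fluorescence, fitted against DMSO vehicle.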

[22] = CCTE_Shafer_MEA_dev_mutual_information_norm: CCTE's Neural Network Formation Assay for Mutual Information Normalization, Shafer Lab (AID 2284091);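 also: mutual information between electrodes summarised as area under curve across four recording days; potency is for a decrease in mutual information relative to DMSO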
How it was run: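 Developing rat cortical networks on 16-electrode MEA wells are treated throughout formation (DIV 0–12). Shared electrode information is recorded four times, converted to area-under-curve, and fitted for decreases against DMSO vehicle.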

[23] = UKN4_HCS_LUHMES_neurite_outgrowth: University of Konstanz (UKN) Leist Lab Neurite Outgrowth Assay in human LUHMES cells (UKN4) (AID 2284206); conditions: actives raise or lower the signal
How it was run: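 Human LUHMES neuronal precursors, differentiated 2 days then replated without cAMP and GDNF, exposed to compounds for 24 h. Neurite area imaged by high-content microscopy after calcein-AM live staining; Hoechst H-33342 for viability; bidirectional fit versus DMSO.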

[24] = IUF_NPC1a_proliferation_area_72hr: Leibniz Research Institute for Environmental Medicine (IUF) 72-hour Neural Progenitor Cell Proliferation Area Assay (NPC1a) (AID 2284208)
How it was run: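 Spheres of 0.3 mm are plated singly in growth-factor medium and exposed from day 0. After three days at 37C and 5% CO2, sphere area is measured by phase contrast imaging, with activity referenced to DMSO.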

[25] = IUF_NPC1_viability_72hr: Viability Assessment at 72 hours in the Leibniz Research Institute for Environmental Medicine (IUF) Neural Progenitor Cell Proliferation Assay (NPC1) (AID 2284209)
How it was run: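 Single spheres (0.25-0.35 mm) of human fetal cortex-derived neural progenitor cells were grown in proliferation medium with EGF and FGF at 37C and 5% CO2. They were exposed for 72 h without renewal, and viability was read by alamar blue resorufin fluorescence.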

[26] = CCTE_Mundy_HCI_Cortical_Synap_Neur_Matur_NeuriteSpotCountPerNeuriteLength: CCTE's Synaptogenesis and Neurite Maturation Assay in rat cortical cells for Neurite Spot Count per Neurite Length, Mundy Lab (AID 2284210)
How it was run: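 Primary rat cortical neurons, compound exposure DIV 7–12, 288.33 h endpoint. Hoechst, anti-MAP2 and anti-synaptophysin labelling; neurite-associated puncta per neurite length scored by automated imaging relative to DMSO controls.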

With C[n+]1ccc(-c2cc[n+](C)cc2)cc1 the outcome [1] was “inactive”, the outcome [2] was “inactive” and the outcome [3] was “inactive”. For the same compound, the AC50 [4] was 2290 nM (active), the AC50 [5] was 1710 nM (active) and the AC50 [6] was 1250 nM (active). For the same compound, the AC50 [7] was 2290 nM (active), the AC50 [8] was 1180 nM (active) and the AC50 [9] was 2290 nM (active). For the same compound, the AC50 [10] was 1160 nM (active), the AC50 [11] was 760 nM (active) and the AC50 [12] was 2310 nM (active). The AC50 [13] was 1380 nM (active), the AC50 [14] was 1150 nM (active) and the AC50 [15] was 1420 nM (active). For the same compound, the AC50 [16] was 1440 nM (active), the AC50 [17] was 1810 nM (active) and the outcome [18] was “inactive”. For the same compound, the AC50 [19] was 1710 nM (active), the AC50 [20] was 202000 nM (active) and the AC50 [21] was 2340 nM (active). For the same compound, the AC50 [22] was 2290 nM (active), the AC50 [23] was 189000 nM (active) and the outcome [24] was “inactive”. For the same compound, the outcome [25] was “inactive” and the outcome [26] was “inactive”.
